Among the data in PubChem BioAssay (NCI) are growth values, retold here.

This is part of a sample that, as a whole, favours compounds with a hit. Of some 83,000 tested, about 20% had one in any assay.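 Cell lines were cultured in 96-well plates, exposed to a single compound concentration, and assessed for percent growth 48 hours later.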 A number with no mark means an inactive call. Calls of active or inactive are those of the source. The calls were made as follows: active = growth percent below 10; inactive = the rest.

Common to all, as to test: NCI-60 one-dose screen, 48 h (100 = growth as untreated, 0 = no growth, -100 = all killed)
Common to all, as to details: 10 µM unless noted

Assay [1] deals with NCI-H23 lung.
The test system of assay [2] is NCI-H226 lung.
The test system of assay [3] is NCI-H322M lung.
For assay [4], the system named is HOP-62 NSCLC.
The subject of assay [5] is NCI-H460 lung.
Assay [6] relates to HOP-92 NSCLC.
Assay [7] concerns NCI-H522 lung.
Assay [8] relates to A549/ATCC NSCLC.
The subject of assay [9] is 786-0 renal.
For assay [10], the system named is COLO 205 colon.
Assay [11] concerns DU-145 prostate.
In assay [12] the test system is K-562 leukemia.
Assay [13] relates to MALME-3M melanoma.
The subject of assay [14] is MDA-MB-231 breast.
For assay [15], the system named is RXF 393 renal.
The subject of assay [16] is SF-268 CNS.
Assay [17] concerns SF-295 CNS.
For assay [18], the system named is SF-539 CNS.
In assay [19] the test system is UACC-257 melanoma.
The test system of assay [20] is M14 melanoma.

With `O=C(CSc1nnc(-c2cc(-c3ccc(Cl)cc3)nc3ccccc23)n1-c1ccccc1)Nc1ccc(Cl)cc1`, the growth was 99.7% in [1]; 95% in assay [2]; 102% in assay [3]; 114% in [4]; 100% in assay [5]; 111% in [6]. Further, the growth in assay [7] was 93.4%; in [8] it was 96.2%; in [9], 96.8%; in [10], 115%; in [11] it was 107%; in assay [12], 85.1%. Besides, the growth in assay [13] was 107%; in assay [14], 89.7%; in [15], 118%; in assay [16], 94%; in assay [17], 99.5%; in assay [18], 111%. Also, the values for the growth in assay [19] and in assay [20] were 96.2% and 109%, respectively.
Regarding `CSc1nn2c(-c3cc4cc(Br)ccc4oc3=O)ccnc2c1C#N`, the growth in [1] is 95.3%; in assay [2] it was 99.3%; in assay [3], 102%; in [4] it was 97.9%; in assay [5], 104%; in assay [6], 105%. Besides, the growth in assay [7] is 92.8%; in assay [8], 107%; in assay [9], 101%; in assay [10], 119%; in assay [11], 110%; in assay [12], 104%. The growth in assay [13] is 120%; in assay [14], 105%; in assay [15] it was 109%; in assay [16], 103%; in assay [17], 103%; in assay [18] it was 106%. In addition, the growth in assay [19] is 106%; in [20] it was 104%.
For `O=S(=O)(c1ccc(NCSc2nc3ccccc3s2)cc1)c1ccc(NCSc2nc3ccccc3s2)cc1`, the growth in assay [1] is 102%; in assay [2], 87.8%; in assay [3] it was 103%; in assay [4], 66.4%; in assay [5] it was 104%; in assay [6] it was 70.7%. Moreover, the growth in assay [7] was 69.7%; in assay [8], 91.1%; in assay [9], 99.6%; in assay [10], 97.1%; in assay [11], 106%; in assay [12] it was 77.3%. The growth was 90.5% in assay [13]; 86.4% in assay [14]; 99.1% in assay [15]; 97.5% in assay [16]; 98.6% in [17]; 103% in assay [18]. In addition, the growth in assay [19] is 94.7%; in assay [20], 96.1%.
For `COC(=O)c1nc(-c2ccccc2)oc1S(=O)(=O)NCC(c1ccc(Cl)cc1)N1CCCCC1` (stereo not given), the growth in assay [1] is 84.4%; in [2], 88.5%; in [3], 97.2%; in assay [4], 90.9%; in assay [5], 85.6%; in assay [6] it was 48.8%. In addition, the growth was 25.6% in assay [7]; 85.3% in assay [8]; 59.8% in assay [9]; 72.1% in [10]; 97.9% in assay [11]; 9.15% (active) in [12]. The growth in assay [13] is 99.1%; in [14], 72.2%; in assay [15], 82.7%; in assay [16], 82.5%; in [17], 102%; in assay [18], 88.1%. Also, the results for the growth in [19] and in assay [20] were 88% and 38%, respectively.
With `COc1ccc(C2CC(=O)Oc3c(OC)c4c(c(OC)c32)OCO4)cc1` (stereo not given), the growth in [1] was 98.1%; in assay [2], 112%; in assay [3], 90.1%; in assay [4] it was 84.9%; in assay [5], 107%; in [6], 101%. Further, the growth in assay [7] is 85.7%; in assay [8], 97.6%; in assay [9] it was 100%; in [10] it was 103%; in assay [11], 112%; in assay [12], 61.1%. Moreover, the growth in assay [13] is 94.5%; in [14], 100%; in assay [15], 99.6%; in assay [16], 99.3%; in assay [17] it was 102%; in [18], 98.6%. The results for the growth in [19] and in assay [20] were 101% and 98.8%, respectively.
For `COc1ccc(C(c2cc(OC)c(OC)c(OC)c2)n2cncn2)cc1O` (stereo not given), the growth was 39.9% in [1]; 73.4% in [2]; 51.5% in assay [3]; 32.2% in assay [4]; 9.82% (active) in [5]; 43.9% in [6]. Besides, the growth is 12.8% in assay [7]; 18.6% in assay [8]; 28.1% in assay [9]; -1.65% (active) in assay [10]; 19.6% in assay [11]; 8.34% (active) in assay [12]. Further, the growth in [13] was 70.2%; in assay [14], 43.1%; in [15], -13.8% (active); in [16], 48.8%; in assay [17], 2.56% (active); in [18], 9.34% (active). The growth in assay [19] was 44.4%; in assay [20] it was -1.61% (active).
For the compound `COc1cc(OC)cc(C(=O)Nc2cnc(Nc3ccc(N4CCOCC4)nc3)nc2Oc2ccc(C(F)(F)F)cc2)c1`, the growth was 82% in assay [1]; 39.9% in assay [2]; 77.4% in [3]; 43.1% in [4]; 31.1% in assay [5]; 86.7% in [6]. Further, the growth in assay [7] is 77.1%; in assay [8], 35.4%; in assay [9], 54.8%; in assay [10], 83%; in [11] it was 78.8%; in assay [12] it was 97%. Also, the growth in assay [13] was 57.2%; in assay [14], 44%; in assay [15] it was 76.5%; in assay [16], 78.7%; in [17], 77%; in [18], 34%. The values for the growth in [19] and in [20] were 16.7% and 93.1%, respectively.
